Assay results: PubChem BioAssay AID588397 (National Center for Advancing Translational Sciences (NCATS), 2011)
In all, about 1,300 compounds went through this assay and about 1,000 (77%) were called active. Inconclusive results (about 7%) are left out. Calls follow the shape of the dose curve; as a rule, active = well fitted inhibition curve with a large enough effect; inconclusive = small, poorly fitted or top-dose-only effect; inactive = no such curve, though single readings can be large or run the other way. So high a share suggests a set chosen from earlier hits. The list shows a part of the results.

Test: qHTS of small molecules that selectively kill Giardia lamblia: Hit Validation.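 Also: viability measured as ATP content by luminescence so killing lowers signal; trophozoites exposed to compounds for 48 h anaerobically at 37 °C; nearly all actives have a fitted effect of over 65% in size.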
Settings: Giardia lamblia trophozoite viability, dose-response; series mostly up to 38.3 µM
Procedure, shortened: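 Trophozoites 100 cells/well + cpd; 48 hrs, 37 deg C, anaerobic. ATPLite 1-Step added, 15-30 min RT, luminescence read (ATP-based viability).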
Potency is read from the fitted curve at half-maximal effect.

SMILES	Potency
O=C(COc1ccccc1)N/N=C/c1ccc([N+](=O)[O-])o1	460 nM (active)
O=C(Nc1ccc(O)c2c(=O)cc(-c3ccccc3Cl)oc12)c1ccc(F)cc1	inactive
CCOc1cc([N+](=O)[O-])cc(/C=C2/NC(=O)N(Cc3ccccc3F)C2=O)c1O	1630 nM (active)
Cc1ccc(NC(=O)C2CCN(S(=O)(=O)c3cc([N+](=O)[O-])ccc3Cl)CC2)nc1	4600 nM (active)
CCCOc1ccc(CCC(=O)N/N=C/c2ccc([N+](=O)[O-])o2)cc1	729 nM (active)
Cc1ccc(OCC(=O)Nc2nc(C)c(Cl)cc2Cl)c([N+](=O)[O-])n1	5790 nM (active)
Cc1c(NC(=O)c2cc(-c3ccc(Cl)c(Cl)c3)on2)c(=O)n(-c2ccccc2)n1C	inactive
CC(C)OC(=O)Nc1ccc2c(c1)N(C(=O)N1CCN(C)CC1)c1ccccc1CC2	4100 nM (active)
Cc1ccc(NC(=O)c2ccc([N+](=O)[O-])o2)cc1C	460 nM (active)
O=C(N/N=C/c1ccc([N+](=O)[O-])o1)C(O)c1ccccc1 (stereo unspecified)	4100 nM (active)
CN(Cc1ccccc1)C(=O)c1ccc([N+](=O)[O-])o1	3650 nM (active)
CCOC(=O)C1CCN(c2c([N+](=O)[O-])c(C(Cl)Cl)nn2-c2ccccc2)CC1	2900 nM (active)
CCCCC12CN3CC(C)(CN(C1)C3c1ccc([N+](=O)[O-])o1)C2=O (stereo unspecified)	2050 nM (active)
Cc1ccc(CN=c2c([N+](=O)[O-])nn(-c3ccc(Cl)cc3)n2O)cc1	7290 nM (active)
O=C(Nc1ccc2[nH]ccc2c1)c1ccccc1	2050 nM (active)
Cc1cc(C)cc(OCC(=O)N/N=C/c2ccc([N+](=O)[O-])o2)c1	579 nM (active)
Cc1oc2cc([N+](=O)[O-])c(O)c([N+](=O)[O-])c2c1C(=O)c1ccc(Cl)cc1	2590 nM (active)
CC12CCC(C(=O)Nc3ncc([N+](=O)[O-])s3)(OC1=O)C2(C)C (stereo unspecified)	206 nM (active)
CCOC(=O)c1cc([N+](=O)[O-])sc1NC(=O)CC	1030 nM (active)
Cc1nc2ccccc2n1/N=C/c1ccc([N+](=O)[O-])s1	1630 nM (active)
O=C(Nc1cccc(NC(=O)c2cccs2)c1)c1ccc([N+](=O)[O-])o1	729 nM (active)
O=C(Nc1nc2c(Cl)cccc2s1)c1ccc([N+](=O)[O-])o1	1450 nM (active)
COc1ccc(NS(=O)(=O)c2ccc3oc4ccccc4c3c2)cn1	inactive
O=c1c(-c2ccc(F)cc2)coc2cc(O)ccc12	918 nM (active)
O=C(COc1cccnc1[N+](=O)[O-])Nc1cccc2ccccc12	4600 nM (active)
O=S(=O)(Nc1cc(Sc2cccc3cccnc23)c(O)c2ccccc12)c1ccc(F)cc1	11600 nM (active)

SMILES	Potency
C[n+]1ccnc2ccccc21	2590 nM (active)
O=C(CSc1cccc[n+]1[O-])Nc1cc2c(cc1Cl)C(=O)c1ccccc1C2=O	2900 nM (active)
Cc1cccc(NC(=O)c2ccc([N+](=O)[O-])o2)c1	729 nM (active)
CC1CCCCC1NC(=O)NC(=O)COC(=O)c1cncc(Br)c1 (stereo unspecified)	inactive
O=C(c1cc(COc2c(F)cccc2F)on1)N1CCc2ccccc2C1	inactive
Cc1onc(-c2ccccc2)c1C(=O)N/N=C/c1ccc([N+](=O)[O-])c(O)c1	3260 nM (active)
Cc1nonc1OCCn1c([N+](=O)[O-])cnc1C	1160 nM (active)
Cn1c([N+](=O)[O-])cnc1N1CCN(c2nncs2)C1=O	365 nM (active)
CCN1CCN(Cc2ccc(NC(=O)Nc3ccccc3)cc2)CC1	9180 nM (active)
O=C1OC(CN(Cc2ccccc2)Cc2ccccc2)CN1N=Cc1ccc([N+](=O)[O-])o1 (stereo unspecified)	650 nM (active)
C=Cc1ccc(CN2CCCN(Cc3ccc(F)cc3)S2(=O)=O)cc1	inactive
O=[N+]([O-])c1ccc(CN2CCN(c3ccc(Cl)cc3)CC2)o1	729 nM (active)
COc1ccc(CNc2ccc([N+](=O)[O-])cn2)cc1	7290 nM (active)
COc1cc2c(cc1OC)-c1c(OC)c(OC)cc3ccnc(c13)C2=O	579 nM (active)
Cc1ccc(CN=c2c([N+](=O)[O-])nn(-c3cccc(C)c3)n2O)cc1	18300 nM (active)
COc1ccc(/C=N/Nc2cc(C)nc3c(C)cccc23)cc1	818 nM (active)
CN1N/C(=C\c2ccccc2)N=C2C(=O)N(C)C(=O)N=C21	259 nM (active)
Cc1ncc([N+](=O)[O-])n1CCOC(=O)c1cc(Cl)cc(Cl)c1N	163 nM (active)
CC(Oc1ccccc1)C(=O)Nc1nnc(S(=O)(=O)N2CCCCCC2)s1 (stereo unspecified)	5160 nM (active)
Cc1ccc(OCC(=O)Nc2ccc(C)c(F)c2)c([N+](=O)[O-])n1	5790 nM (active)
O=[N+]([O-])c1nn(-c2ccc(Cl)cc2)n(O)c1=NCc1ccncc1	3650 nM (active)
Cc1ccc(N2CC(C(=O)Nc3ncc([N+](=O)[O-])s3)CC2=O)cc1 (stereo unspecified)	365 nM (active)
Nc1c(Cl)cc(C2=NCCn3c2c2ccccc2[n+]3[O-])cc1Cl	326 nM (active)
NC(=O)CCn1c(C(=O)c2cccc([N+](=O)[O-])c2)c2ccccc2[n+]1[O-]	4100 nM (active)
Cc1cc(C)nc(N/N=C/c2ccc(Cl)cc2)n1	inactive
